Source: ChEMBL document CHEMBL1961873, “Compounds: GSK PKIS; Assays: Nanosyn kinase panel” (2012)

Legend:
[1] = target: Serine/threonine-protein kinase MRCK alpha (Homo sapiens) (UniProt Q5VT25); settings: at 0.1 µM
[2] = target: Serine/threonine-protein kinase MRCK alpha (Homo sapiens) (UniProt Q5VT25); settings: at 1 µM
[3] = target: Serine/threonine-protein kinase MRCK beta (Homo sapiens) (UniProt Q9Y5S2); settings: at 0.1 µM
[4] = target: Serine/threonine-protein kinase MRCK beta (Homo sapiens) (UniProt Q9Y5S2); settings: at 1 µM
[5] = target: Ribosomal protein S6 kinase alpha-5 (Homo sapiens) (UniProt O75582); settings: at 0.1 µM
[6] = target: Ribosomal protein S6 kinase alpha-5 (Homo sapiens) (UniProt O75582); settings: at 1 µM
[7] = target: Ribosomal protein S6 kinase alpha-4 (Homo sapiens) (UniProt O75676); settings: at 0.1 µM
[8] = target: Ribosomal protein S6 kinase alpha-4 (Homo sapiens) (UniProt O75676); settings: at 1 µM
[9] = target: Ribosomal protein S6 kinase beta-1 (Homo sapiens) (UniProt P23443); settings: at 0.1 µM
[10] = target: Ribosomal protein S6 kinase beta-1 (Homo sapiens) (UniProt P23443); settings: at 1 µM
[11] = target: T1, 3-phosphoinositide-dependent protein kinase 1 (Homo sapiens) (UniProt O15530); settings: at 0.1 µM;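 also: values are mean inhibition of PDK1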
T1 sequence (whole entry): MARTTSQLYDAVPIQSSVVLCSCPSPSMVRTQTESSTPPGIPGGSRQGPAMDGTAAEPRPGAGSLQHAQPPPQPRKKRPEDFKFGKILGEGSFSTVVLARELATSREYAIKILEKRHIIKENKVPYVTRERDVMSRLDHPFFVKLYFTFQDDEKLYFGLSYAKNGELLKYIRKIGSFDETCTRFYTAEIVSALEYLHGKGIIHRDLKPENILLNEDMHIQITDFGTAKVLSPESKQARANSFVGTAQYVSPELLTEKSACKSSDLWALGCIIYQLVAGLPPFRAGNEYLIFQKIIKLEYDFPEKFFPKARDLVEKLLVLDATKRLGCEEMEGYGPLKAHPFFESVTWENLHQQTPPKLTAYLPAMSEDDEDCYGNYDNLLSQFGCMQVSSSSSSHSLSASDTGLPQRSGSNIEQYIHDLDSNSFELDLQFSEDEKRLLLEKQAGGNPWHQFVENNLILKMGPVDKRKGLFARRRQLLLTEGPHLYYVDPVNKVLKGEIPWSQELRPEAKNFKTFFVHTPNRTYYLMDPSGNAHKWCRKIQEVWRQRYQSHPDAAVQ

[12] = target: cAMP-dependent protein kinase catalytic subunit alpha (Homo sapiens) (UniProt P17612); settings: at 0.1 µM
[13] = target: cAMP-dependent protein kinase catalytic subunit alpha (Homo sapiens) (UniProt P17612); settings: at 1 µM
[14] = target: Protein kinase C alpha type (Homo sapiens) (UniProt P17252); settings: at 0.1 µM
[15] = target: Protein kinase C alpha type (Homo sapiens) (UniProt P17252); settings: at 1 µM
[16] = target: Protein kinase C beta type (Homo sapiens) (UniProt P05771); settings: at 0.1 µM
[17] = target: Protein kinase C beta type (Homo sapiens) (UniProt P05771); settings: at 1 µM
[18] = target: Protein kinase C eta type (Homo sapiens) (UniProt P24723); settings: at 0.1 µM
[19] = target: Protein kinase C eta type (Homo sapiens) (UniProt P24723); settings: at 1 µM
[20] = target: Protein kinase C gamma type (Homo sapiens) (UniProt P05129); settings: at 0.1 µM;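 also: values are mean percent inhibition of PKC gamma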

Sequence of Serine/threonine-protein kinase MRCK beta (Homo sapiens) (Q9Y5S2 whole entry): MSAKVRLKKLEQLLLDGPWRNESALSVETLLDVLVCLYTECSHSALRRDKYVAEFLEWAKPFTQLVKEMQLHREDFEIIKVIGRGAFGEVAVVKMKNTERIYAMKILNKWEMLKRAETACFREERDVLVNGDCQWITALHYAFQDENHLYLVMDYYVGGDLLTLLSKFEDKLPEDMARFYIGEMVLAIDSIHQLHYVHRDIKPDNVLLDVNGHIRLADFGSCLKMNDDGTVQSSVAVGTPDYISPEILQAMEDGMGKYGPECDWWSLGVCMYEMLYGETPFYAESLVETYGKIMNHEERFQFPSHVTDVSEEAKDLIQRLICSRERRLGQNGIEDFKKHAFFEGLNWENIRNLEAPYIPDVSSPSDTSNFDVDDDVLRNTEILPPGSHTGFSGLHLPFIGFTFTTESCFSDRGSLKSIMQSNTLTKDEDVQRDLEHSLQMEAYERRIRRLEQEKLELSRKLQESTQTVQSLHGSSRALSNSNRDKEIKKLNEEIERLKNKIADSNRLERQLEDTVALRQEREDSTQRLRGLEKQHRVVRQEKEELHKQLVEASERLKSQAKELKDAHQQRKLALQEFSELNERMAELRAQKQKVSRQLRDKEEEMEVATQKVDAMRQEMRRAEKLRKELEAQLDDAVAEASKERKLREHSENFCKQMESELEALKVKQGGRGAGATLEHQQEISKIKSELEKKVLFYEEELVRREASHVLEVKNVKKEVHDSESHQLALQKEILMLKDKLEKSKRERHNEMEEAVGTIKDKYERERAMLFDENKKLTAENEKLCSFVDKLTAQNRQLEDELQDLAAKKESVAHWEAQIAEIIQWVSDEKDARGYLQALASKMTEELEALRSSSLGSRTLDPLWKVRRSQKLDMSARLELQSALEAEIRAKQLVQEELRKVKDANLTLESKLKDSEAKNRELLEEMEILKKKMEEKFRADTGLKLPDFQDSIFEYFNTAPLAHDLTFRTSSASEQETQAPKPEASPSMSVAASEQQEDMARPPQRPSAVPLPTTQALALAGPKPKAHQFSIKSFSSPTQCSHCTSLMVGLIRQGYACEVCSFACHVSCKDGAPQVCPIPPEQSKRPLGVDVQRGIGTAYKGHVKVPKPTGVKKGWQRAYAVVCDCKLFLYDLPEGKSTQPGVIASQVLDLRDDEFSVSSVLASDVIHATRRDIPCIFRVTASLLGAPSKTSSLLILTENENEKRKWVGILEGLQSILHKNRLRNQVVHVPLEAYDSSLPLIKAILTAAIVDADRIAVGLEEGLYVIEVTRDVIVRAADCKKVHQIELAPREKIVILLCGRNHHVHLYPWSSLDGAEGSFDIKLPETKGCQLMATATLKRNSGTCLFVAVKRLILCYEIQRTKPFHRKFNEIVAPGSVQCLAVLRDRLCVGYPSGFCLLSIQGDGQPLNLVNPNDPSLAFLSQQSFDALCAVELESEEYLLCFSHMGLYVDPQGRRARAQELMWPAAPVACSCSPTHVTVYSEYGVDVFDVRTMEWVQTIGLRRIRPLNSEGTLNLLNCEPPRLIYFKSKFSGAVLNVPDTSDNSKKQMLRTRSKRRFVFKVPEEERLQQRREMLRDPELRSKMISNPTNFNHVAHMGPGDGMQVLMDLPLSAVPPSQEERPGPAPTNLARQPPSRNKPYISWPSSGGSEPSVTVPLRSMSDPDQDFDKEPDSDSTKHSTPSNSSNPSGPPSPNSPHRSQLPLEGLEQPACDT
Sequence of Ribosomal protein S6 kinase alpha-5 (Homo sapiens) (O75582 whole entry, looked up): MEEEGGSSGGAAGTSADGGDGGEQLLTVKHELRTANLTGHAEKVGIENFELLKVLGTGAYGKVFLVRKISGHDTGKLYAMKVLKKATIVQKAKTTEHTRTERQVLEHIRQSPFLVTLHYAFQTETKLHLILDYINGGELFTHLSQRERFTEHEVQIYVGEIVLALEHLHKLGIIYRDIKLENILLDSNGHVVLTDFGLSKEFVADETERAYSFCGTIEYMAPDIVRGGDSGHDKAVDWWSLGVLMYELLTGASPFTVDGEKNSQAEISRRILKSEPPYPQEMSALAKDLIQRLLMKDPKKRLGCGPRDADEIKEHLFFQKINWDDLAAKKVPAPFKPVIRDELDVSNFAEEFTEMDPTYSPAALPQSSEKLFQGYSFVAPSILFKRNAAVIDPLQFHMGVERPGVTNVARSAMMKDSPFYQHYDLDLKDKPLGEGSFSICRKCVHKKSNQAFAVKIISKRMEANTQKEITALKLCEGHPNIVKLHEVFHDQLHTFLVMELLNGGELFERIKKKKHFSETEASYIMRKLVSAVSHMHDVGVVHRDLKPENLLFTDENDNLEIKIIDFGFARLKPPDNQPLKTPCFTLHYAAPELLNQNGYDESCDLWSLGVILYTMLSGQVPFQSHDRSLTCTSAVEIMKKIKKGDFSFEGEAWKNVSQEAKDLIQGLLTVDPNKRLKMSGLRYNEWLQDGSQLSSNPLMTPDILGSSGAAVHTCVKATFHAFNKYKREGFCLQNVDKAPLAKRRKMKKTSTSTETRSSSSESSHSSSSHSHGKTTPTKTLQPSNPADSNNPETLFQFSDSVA
Sequence of Ribosomal protein S6 kinase beta-1 (Homo sapiens) (P23443 whole entry, looked up): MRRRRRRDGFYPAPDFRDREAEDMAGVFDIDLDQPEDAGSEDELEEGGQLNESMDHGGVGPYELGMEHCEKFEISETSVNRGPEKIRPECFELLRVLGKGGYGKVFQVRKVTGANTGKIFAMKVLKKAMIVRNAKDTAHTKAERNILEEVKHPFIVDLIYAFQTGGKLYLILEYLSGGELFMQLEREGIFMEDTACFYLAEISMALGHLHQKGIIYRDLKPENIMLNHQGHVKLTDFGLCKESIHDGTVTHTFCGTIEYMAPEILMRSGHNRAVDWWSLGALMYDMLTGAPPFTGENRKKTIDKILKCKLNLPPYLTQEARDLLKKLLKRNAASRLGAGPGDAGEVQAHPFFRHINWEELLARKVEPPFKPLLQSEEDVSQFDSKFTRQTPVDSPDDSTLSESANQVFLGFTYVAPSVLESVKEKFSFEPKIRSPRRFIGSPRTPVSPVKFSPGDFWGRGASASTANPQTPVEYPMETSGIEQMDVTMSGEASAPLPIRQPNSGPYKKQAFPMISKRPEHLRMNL
Sequence of Protein kinase C beta type (Homo sapiens) (P05771 2-671 limits assumed): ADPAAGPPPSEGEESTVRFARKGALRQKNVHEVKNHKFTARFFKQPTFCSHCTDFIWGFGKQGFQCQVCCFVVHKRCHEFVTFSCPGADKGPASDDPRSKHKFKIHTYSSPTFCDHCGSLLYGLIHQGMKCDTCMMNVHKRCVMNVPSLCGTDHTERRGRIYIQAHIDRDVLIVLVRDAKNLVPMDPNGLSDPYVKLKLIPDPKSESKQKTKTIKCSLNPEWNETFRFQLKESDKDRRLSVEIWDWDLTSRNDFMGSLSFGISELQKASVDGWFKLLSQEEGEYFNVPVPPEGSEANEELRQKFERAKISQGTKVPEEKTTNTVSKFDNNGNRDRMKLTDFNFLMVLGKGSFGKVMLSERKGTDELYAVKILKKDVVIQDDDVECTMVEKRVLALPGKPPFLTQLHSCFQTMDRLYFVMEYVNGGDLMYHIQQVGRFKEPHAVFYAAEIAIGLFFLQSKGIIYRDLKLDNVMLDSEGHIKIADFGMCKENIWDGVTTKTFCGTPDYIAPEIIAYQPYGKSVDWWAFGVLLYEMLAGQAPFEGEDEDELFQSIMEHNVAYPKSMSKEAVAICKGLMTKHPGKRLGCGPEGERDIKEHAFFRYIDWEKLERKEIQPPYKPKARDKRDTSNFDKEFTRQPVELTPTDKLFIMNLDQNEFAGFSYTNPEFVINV

Row | Structure (SMILES) | inhibition [1] | inhibition [2] | inhibition [3] | inhibition [4] | inhibition [5] | inhibition [6] | inhibition [7] | inhibition [8] | inhibition [9] | inhibition [10] | inhibition [11] | inhibition [12] | inhibition [13] | inhibition [14] | inhibition [15] | inhibition [16] | inhibition [17] | inhibition [18] | inhibition [19] | inhibition [20]
1 | CNC(=O)c1cccc(C#Cc2cncnc2Nc2ccc(OCc3cccc(F)c3)c(Cl)c2)c1 | -0.5% | 1.42% | -0.81% | -3.2% | -0.16% | -0.2% | 0.45% | 1.97% | 0.88% | 0.77% | 1% | 1.13% | 0.28% | -0.17% | 0.64% | 0.07% | 1.77% | 1.23% | -0.12% | 0.99%
2 | CNC(=O)c1cncc(/C=C/c2ccccc2Cl)c1 | 1.52% | 2.33% | -0.05% | 0.26% | 3.05% | 3.68% | 1.83% | 1.78% | 0.27% | 0.23% | -0.25% | 1.4% | 3.17% | 0.42% | -0.07% | 2.7% | 5.12% | 1.33% | 2.39% | 3.03%
3 | Nc1nc(-c2cccc(Cl)c2)c(-c2ccc3ncccc3n2)s1 | -0.36% | 5.58% | -0.33% | 0.87% | 9.72% | 9.28% | 2.91% | 3.45% | 1.21% | 3.77% | 0.49% | 2.34% | 4.12% | 1.05% | 1.4% | 2.33% | 4.87% | 5.47% | 7.42% | 1.18%
4 | c1ccc(-c2nc3n(c2-c2ccc4c(c2)OCO4)CCC3)nc1 | 1.51% | -0.39% | 1.65% | 4.63% | 8.97% | 8.14% | 5.25% | 6.79% | 1.12% | 0.67% | 0.98% | 1.49% | 5.08% | 0.9% | 1.8% | 3.53% | 5.04% | 1.35% | 1.85% | 0%
5 | COc1cc2c(cc1Nc1nc(Nc3ccsc3C(N)=O)c3cc[nH]c3n1)N(C(=O)CN(C)C)CCC2(C)C | 2.48% | 6.74% | 4.54% | 14.9% | 4.6% | 8.3% | 5.18% | 13.8% | 2.7% | 4.93% | 2.56% | 2.98% | 8.67% | 4.21% | 34.3% | 2.16% | 3.73% | 6.04% | 9.1% | 8.05%
6 | COc1cccc(-c2c[nH]c3c(N/N=C/c4ccncc4)ncnc23)c1 | 0.71% | 6.35% | 0.92% | 5.25% | 8.98% | 9.82% | 2.85% | 4.13% | 2.85% | 8.54% | 6.08% | 1.57% | 3.93% | 0.02% | 4.24% | 2.33% | 4.29% | 2.72% | 1.53% | 2.27%
7 | CCCN1CCC(c2ccc(Nc3nc(Nc4cc(F)ccc4C(N)=O)c4cc[nH]c4n3)c(OC)c2)CC1 | 2.45% | 30.4% | 1.71% | 23.3% | 2.89% | 8.65% | 2.82% | 12% | 2.27% | 7.03% | 0.96% | 2.33% | 3.51% | 0.66% | 16.6% | 0.19% | 4.9% | 2.99% | 9.93% | 3.12%
8 | N#Cc1c(NC(=O)CN2CCOCC2)sc2c1CCCC2 | 0.22% | 2.63% | 0.43% | 0.37% | 3.16% | 3.12% | 2.5% | 2% | 2.57% | 1.13% | 2.07% | 2.3% | 1.82% | 2.23% | 5.72% | 0.89% | 2.05% | 5.18% | 3.17% | 3.77%
9 | FC(F)(F)c1cccc(-c2nn3ncccc3c2-c2ccnc(Nc3ccc4c(c3)OCCO4)n2)c1 | 0.13% | 0.81% | -0.8% | 1.29% | 1.59% | 1.24% | 0.3% | 3.51% | 1.22% | -0.48% | 0.71% | 1.01% | 2.39% | 0.53% | 1.32% | 0.07% | -2.34% | 2.1% | 1.3% | 0.03%
10 | CCc1nn2ncccc2c1-c1ccnc(NC2CC2)n1 | 3.74% | 2.27% | 1.18% | 2.16% | 0.41% | 1.19% | 1.26% | 3.44% | 1.12% | 2.51% | 1.73% | 0.78% | 1.73% | 0.35% | 1.73% | 1.02% | 2.65% | 0.47% | 0.53% | 0.95%
11 | COc1ccc(CNC(=O)c2ccc(-c3cc(-c4nnc(C)o4)ccc3C)cc2)cc1 | 2.98% | 6.58% | 2.16% | 2.99% | 9.25% | 9.58% | 3.89% | 4.66% | 1.64% | 2.15% | 1.94% | 3.14% | 3.15% | 0.19% | 0.76% | 6.66% | 9.43% | -0.12% | 4.73% | 3.1%
12 | CC(C)COC(=O)c1ccc2c(c1)/C(=C/Nc1ccc(S(N)(=O)=O)cc1)C(=O)N2 | 3.02% | 6.98% | 3.62% | 12.7% | 3.88% | 11.6% | 5.45% | 20.9% | 3% | 18.1% | 19.6% | 6.49% | 11.8% | 1.15% | 7.21% | 3.19% | 5.57% | -1.68% | 1.97% | -1.87%
13 | COc1ccc2[nH]c3c4[nH]c5ccc(OC)cc5c4c4c(c3c2c1)C(=O)NC4=O | 0.84% | 11.8% | -0.86% | 2.96% | 18.7% | 48.4% | 11.8% | 45.3% | 45.6% | 83.6% | 29.8% | 4.03% | 17.2% | 4.27% | 28.7% | 1.55% | 8.91% | 3.82% | 19.5% | 4.07%
